# Experimental data reported in the supplement of paper PMC10849652.
# Of roughly 7,900 targets only a part is listed; those with a hit were picked by preference. About 0.6% of all pairs of compound and target were hits. Unmarked numbers belong to inactive results.
# Key:
# Experiment in all cases: log2 fold change, soluble protein after heating vs DMSO (PISA); higher = thermal stabilisation; K562 cells, 10 uM, 30 min; active = over 0.2 and 3.5 SD of the protein, either way, in both replicates (recomputed)
# saracatinib = compound: CN1CCN(CCOc2cc(OC3CCOCC3)c3c(Nc4c(Cl)ccc5c4OCO5)ncnc3c2)CC1 [saracatinib]
# Summary of the method: (§1)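 K562 cells at 2×10^6 cells/mL were treated with 10 μM compound for 30 min. Aliquots were heated for 3 min across 48°C-58°C, pooled, and extracted in PBS with 0.5% NP-40 at 4°C; soluble protein was the supernatant after 21,000xg for 90 min. Soluble protein was quantified by TMTpro 16plex LC-MS/MS with channel sums equalised, and reported as log2 fold change in thermal stability against DMSO controls, with values from duplicates.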
# sotrastaurin = compound: CN1CCN(c2nc(C3=C(c4c[nH]c5ccccc45)C(=O)NC3=O)c3ccccc3n2)CC1 [sotrastaurin]
# Summary of the method: as §1
# alvocidib = compound: CN1CC[C@H](c2c(O)cc(O)c3c(=O)cc(-c4ccccc4Cl)oc23)[C@H](O)C1 [alvocidib]
# Summary of the method: as §1
# Tubastatin A = compound: CN1CCc2c(c3ccccc3n2Cc2ccc(C(=O)NO)cc2)C1 [Tubastatin A]
# Summary of the method: as §1
# [1] = compound: CNC(=O)C1=CC=CC=C1NC2=NC(=NC=C2Cl)NC3=C(C=C(C=C3)N4CCOCC4)OC
# Summary of the method: as §1
# defactinib = compound: CNC(=O)c1ccc(Nc2ncc(C(F)(F)F)c(NCc3nccnc3N(C)S(C)(=O)=O)n2)cc1 [defactinib]
# Summary of the method: as §1
# rucaparib = compound: CNCc1ccc(-c2[nH]c3cc(F)cc4c3c2CCNC4=O)cc1 [rucaparib]
# Summary of the method: as §1
# [2] = compound: CNc1nc(-c2ccc3c(N)n[nH]c3c2)cc(N2C[C@@H](C(=O)NC3CCCCC3)CC[C@H]2C)n1
# Summary of the method: as §1
# encorafenib = compound: COC(=O)N[C@@H](C)CNc1nccc(-c2cn(C(C)C)nc2-c2cc(Cl)cc(NS(C)(=O)=O)c2F)n1 [encorafenib]
# Summary of the method: as §1
# [3] = compound: COC(=O)[C@H](CCSC)NC(=O)C1=C(C=C(C=C1)NC[C@H](CS)N)C2=CC=CC=C2
# Summary of the method: as §1
# Chain of UniProt Q9Y2V0 (Q9Y2V0 whole entry, looked up): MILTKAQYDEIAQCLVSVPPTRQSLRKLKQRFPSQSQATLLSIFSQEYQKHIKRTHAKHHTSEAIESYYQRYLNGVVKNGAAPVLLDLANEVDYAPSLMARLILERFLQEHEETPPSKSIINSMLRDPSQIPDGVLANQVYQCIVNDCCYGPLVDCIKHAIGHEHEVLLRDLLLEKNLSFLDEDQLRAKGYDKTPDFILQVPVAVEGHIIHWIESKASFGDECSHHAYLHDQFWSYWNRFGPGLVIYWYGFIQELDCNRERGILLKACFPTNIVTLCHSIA
# Chain of UniProt O75794 (O75794 whole entry, looked up): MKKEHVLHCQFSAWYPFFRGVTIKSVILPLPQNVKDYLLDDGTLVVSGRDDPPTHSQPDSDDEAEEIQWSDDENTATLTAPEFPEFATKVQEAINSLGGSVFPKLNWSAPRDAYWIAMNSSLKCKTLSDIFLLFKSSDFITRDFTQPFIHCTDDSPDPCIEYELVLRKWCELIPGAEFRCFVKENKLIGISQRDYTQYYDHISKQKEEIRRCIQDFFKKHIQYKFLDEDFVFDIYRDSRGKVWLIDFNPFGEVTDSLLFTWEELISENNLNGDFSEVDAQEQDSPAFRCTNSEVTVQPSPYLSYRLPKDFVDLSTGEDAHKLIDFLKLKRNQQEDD
# Chain of UniProt P16152 (P16152 whole entry, looked up): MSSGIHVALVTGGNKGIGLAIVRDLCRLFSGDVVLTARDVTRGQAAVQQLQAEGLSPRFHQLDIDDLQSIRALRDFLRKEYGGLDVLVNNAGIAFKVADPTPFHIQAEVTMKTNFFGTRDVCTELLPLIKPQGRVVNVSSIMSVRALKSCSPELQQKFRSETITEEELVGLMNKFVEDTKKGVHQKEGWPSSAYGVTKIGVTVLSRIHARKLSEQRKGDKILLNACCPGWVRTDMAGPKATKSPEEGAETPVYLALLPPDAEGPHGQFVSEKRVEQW
# Chain of UniProt Q9Y5P4 (Q9Y5P4 whole entry, looked up): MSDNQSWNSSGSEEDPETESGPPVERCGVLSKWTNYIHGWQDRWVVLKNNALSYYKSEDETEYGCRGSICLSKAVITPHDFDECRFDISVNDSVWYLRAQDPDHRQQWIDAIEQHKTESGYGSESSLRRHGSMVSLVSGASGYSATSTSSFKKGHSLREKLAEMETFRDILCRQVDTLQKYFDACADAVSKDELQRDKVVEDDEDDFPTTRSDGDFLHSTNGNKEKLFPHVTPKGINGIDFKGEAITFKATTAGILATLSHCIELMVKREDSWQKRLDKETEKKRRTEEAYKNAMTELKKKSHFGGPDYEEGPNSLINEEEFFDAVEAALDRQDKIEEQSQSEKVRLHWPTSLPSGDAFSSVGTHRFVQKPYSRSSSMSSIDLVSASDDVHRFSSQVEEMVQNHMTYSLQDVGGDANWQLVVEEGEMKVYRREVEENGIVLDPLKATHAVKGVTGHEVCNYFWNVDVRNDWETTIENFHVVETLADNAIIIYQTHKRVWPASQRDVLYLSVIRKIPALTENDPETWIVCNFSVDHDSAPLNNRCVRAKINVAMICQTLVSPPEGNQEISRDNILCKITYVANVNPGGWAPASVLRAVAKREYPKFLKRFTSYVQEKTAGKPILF
# Chain of UniProt Q5T6V5 (Q5T6V5 whole entry, looked up): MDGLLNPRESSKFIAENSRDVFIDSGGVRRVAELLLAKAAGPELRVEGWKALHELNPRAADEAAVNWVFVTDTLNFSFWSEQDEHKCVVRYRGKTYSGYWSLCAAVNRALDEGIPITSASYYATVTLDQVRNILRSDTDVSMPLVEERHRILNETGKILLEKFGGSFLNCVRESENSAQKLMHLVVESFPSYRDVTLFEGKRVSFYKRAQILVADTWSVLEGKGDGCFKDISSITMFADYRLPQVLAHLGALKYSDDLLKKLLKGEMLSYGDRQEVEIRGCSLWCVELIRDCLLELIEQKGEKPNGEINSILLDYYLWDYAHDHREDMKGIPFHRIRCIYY
# Chain of UniProt Q9UNS2 (Q9UNS2 whole entry, looked up): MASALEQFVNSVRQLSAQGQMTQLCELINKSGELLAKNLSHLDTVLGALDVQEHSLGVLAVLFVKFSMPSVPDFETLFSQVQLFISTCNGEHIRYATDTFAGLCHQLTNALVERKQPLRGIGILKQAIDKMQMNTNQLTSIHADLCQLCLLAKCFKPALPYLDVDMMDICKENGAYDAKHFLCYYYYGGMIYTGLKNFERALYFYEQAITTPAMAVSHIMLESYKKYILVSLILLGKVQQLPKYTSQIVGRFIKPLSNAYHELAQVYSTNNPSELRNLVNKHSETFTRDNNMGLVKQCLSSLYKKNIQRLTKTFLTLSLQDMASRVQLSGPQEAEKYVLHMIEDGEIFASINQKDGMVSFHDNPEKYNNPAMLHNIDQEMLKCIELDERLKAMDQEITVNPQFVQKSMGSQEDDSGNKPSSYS
# Chain of UniProt Q16740 (Q16740 whole entry, looked up): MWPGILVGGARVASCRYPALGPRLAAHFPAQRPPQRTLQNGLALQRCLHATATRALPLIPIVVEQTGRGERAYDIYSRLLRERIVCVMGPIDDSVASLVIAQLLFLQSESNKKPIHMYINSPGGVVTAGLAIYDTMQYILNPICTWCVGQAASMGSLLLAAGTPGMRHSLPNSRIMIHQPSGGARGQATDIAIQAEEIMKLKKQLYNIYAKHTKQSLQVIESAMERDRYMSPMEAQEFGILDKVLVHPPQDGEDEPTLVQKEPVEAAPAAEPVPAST
# Chain of UniProt Q8WUX2 (Q8WUX2 whole entry, looked up): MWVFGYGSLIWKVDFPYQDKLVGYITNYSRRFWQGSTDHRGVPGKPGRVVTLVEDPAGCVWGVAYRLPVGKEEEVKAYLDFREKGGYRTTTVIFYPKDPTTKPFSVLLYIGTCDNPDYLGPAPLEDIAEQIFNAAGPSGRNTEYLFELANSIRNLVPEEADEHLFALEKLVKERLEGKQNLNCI
# Chain of UniProt P42575 (P42575 whole entry, looked up): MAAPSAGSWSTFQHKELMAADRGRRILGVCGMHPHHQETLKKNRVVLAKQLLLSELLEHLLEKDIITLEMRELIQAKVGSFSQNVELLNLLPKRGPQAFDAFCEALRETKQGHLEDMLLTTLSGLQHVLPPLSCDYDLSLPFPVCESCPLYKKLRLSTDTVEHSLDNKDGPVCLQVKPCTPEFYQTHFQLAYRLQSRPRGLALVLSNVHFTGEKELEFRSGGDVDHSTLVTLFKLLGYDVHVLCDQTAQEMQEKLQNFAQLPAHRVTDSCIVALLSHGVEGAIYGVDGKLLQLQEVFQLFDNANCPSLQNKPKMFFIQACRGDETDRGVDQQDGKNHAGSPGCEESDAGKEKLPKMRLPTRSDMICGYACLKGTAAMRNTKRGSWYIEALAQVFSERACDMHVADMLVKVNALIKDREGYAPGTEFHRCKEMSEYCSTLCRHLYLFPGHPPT
# Chain of UniProt P42574 (P42574 whole entry, looked up): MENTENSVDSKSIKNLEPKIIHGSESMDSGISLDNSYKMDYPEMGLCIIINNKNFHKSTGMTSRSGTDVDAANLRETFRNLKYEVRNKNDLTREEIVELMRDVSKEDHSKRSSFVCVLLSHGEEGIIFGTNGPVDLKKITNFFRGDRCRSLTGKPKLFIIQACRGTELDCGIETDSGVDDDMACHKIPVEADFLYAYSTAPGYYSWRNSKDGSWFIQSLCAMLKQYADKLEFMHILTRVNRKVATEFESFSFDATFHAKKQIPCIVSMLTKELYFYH
# Chain of UniProt O00748 (O00748 whole entry, looked up): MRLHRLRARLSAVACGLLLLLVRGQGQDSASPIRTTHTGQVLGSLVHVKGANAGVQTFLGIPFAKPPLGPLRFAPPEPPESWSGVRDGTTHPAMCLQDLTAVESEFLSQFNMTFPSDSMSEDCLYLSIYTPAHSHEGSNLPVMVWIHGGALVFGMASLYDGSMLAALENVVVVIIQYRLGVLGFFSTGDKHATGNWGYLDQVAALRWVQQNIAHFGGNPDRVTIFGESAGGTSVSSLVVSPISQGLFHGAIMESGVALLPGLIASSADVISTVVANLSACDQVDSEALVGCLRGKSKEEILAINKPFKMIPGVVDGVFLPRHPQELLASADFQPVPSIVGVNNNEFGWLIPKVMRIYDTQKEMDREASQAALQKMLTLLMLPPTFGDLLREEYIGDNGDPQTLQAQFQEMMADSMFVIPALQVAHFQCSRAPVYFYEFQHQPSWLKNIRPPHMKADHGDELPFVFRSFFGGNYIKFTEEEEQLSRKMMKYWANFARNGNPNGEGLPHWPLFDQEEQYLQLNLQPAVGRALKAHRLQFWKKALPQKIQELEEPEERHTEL
# Chain of UniProt Q9BWU1 (Q9BWU1 whole entry, looked up): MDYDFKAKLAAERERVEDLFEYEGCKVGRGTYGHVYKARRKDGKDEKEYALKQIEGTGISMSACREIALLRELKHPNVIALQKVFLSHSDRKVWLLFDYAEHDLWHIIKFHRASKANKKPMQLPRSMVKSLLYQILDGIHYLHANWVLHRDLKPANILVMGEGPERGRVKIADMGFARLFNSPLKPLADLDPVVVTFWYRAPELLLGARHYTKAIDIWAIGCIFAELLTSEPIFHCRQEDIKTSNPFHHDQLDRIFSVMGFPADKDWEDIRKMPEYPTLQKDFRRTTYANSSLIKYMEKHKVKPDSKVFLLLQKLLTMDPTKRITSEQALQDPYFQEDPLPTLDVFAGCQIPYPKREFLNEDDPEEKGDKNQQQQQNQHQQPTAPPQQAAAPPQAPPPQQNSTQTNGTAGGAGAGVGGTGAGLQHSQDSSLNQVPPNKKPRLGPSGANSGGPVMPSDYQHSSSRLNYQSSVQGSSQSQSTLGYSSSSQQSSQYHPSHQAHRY
# Chain of UniProt P05937 (P05937 whole entry, looked up): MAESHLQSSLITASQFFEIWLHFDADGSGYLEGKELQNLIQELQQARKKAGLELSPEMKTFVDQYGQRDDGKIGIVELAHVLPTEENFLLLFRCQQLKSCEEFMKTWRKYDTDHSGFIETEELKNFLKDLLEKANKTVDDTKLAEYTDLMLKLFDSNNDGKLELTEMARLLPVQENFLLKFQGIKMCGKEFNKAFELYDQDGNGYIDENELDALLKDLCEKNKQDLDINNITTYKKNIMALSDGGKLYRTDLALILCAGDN
# Chain of UniProt P24311 (P24311 whole entry, looked up): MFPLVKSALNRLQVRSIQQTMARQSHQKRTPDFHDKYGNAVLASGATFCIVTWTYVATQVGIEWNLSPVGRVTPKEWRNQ
Target,log2 fold change (saracatinib),log2 fold change (sotrastaurin),log2 fold change (alvocidib),log2 fold change (Tubastatin A),log2 fold change [1],log2 fold change (defactinib),log2 fold change (rucaparib),log2 fold change [2],log2 fold change (encorafenib),log2 fold change [3]
COX7B (UniProt P24311),0.174,0.058,0.026,-0.087,0.059,0,-0.02,-0.049,-0.036,-0.073
CPT1A (UniProt P50416),0.021,0.075,0.578 (active),0.142,0.161,-0.087,0.054,0.148,0.069,-0.04
CD53 (UniProt P19397),-0.22,0.087,-0.06,0.009,-0.21,-0.069,-0.032,0.125,-0.006,0.051
CDK19 (UniProt Q9BWU1),0.006,0.035,0.585 (active),-0.104,-0.209,0.046,0.345,0.03,-0.086,-0.005
CDC123 (UniProt O75794),-0.039,0.073,-0.033,0.075,-0.043,0.008,-0.017,-0.041,0.052,-0.032
CBX5 (UniProt P45973),-0.04,-0.001,-0.115,0.078,-0.026,-0.205,-0.022,0.043,0.009,-0.012
CERT isoform 3 (UniProt Q9Y5P4),0.033,0.014,0.002,-0.105,0.131,-0.097,-0.009,0.116,-0.015,0.047
CAMK2G isoform 6 (UniProt Q13555),-0.005,-0.088,0.123,-0.012,0.25,0.14,0.061,0.129,0,-0.074
CBX1 (UniProt P83916),0.073,-0.037,-0.026,0.035,-0.018,-0.143,-0.01,-0.02,-0.043,0
CCZ1 (UniProt P86791),0.079,-0.003,-0.052,-0.016,0.012,-0.018,-0.006,-0.025,-0.01,-0.019
CHEK1 (UniProt O14757),0,-0.271 (active),-0.041,0.09,-0.32 (active),-0.031,-0.071,0.003,0.043,0
COCH (UniProt O43405),0.126,0.01,0.029,-0.036,0.031,0.1,0.011,-0.139,-0.074,0.05
CALB1 (UniProt P05937),0.033,0.008,0.034,-0.026,0.02,0.013,-0.07,-0.14,0.023,0.021
CES2 isoform 4 (UniProt O00748),0.04,0.196,0.065,0.115,0.247,-0.164,0.3,0.218,-0.145,0.044
CLN8 (UniProt Q9UBY8),0.073,0.107,0.061,-0.225,0.022,-0.062,-0.061,-0.292,-0.117,0.05
CHD3 isoform 3 (UniProt Q12873),-0.067,-0.312,-0.12,0.096,-0.029,-0.253,0.134,-0.024,0.136,-0.087
CERS2 (UniProt Q96G23),0.012,-0.033,-0.018,-0.056,-0.121,-0.001,0.002,-0.048,0.017,0.03
CHAC2 (UniProt Q8WUX2),-0.016,-0.028,-0.075,-0.02,-0.02,-0.07,0.122,-0.05,0.237,0.025
CASP2 (UniProt P42575),-0.1,-0.048,-0.084,0.082,0.037,-0.08,-0.006,0.053,0.133,-0.005
C15orf41 (UniProt Q9Y2V0),0.009,0.042,-0.042,0.011,-0.137,-0.008,0.081,-0.017,0.01,0.079
CBR1 (UniProt P16152),0.02,-0.005,-0.098,-0.059,0.011,-0.041,-0.01,-0.003,-0.024,0.004
CETN3 (UniProt O15182),-0.027,-0.022,0.013,0.015,0.128,-0.008,-0.006,-0.003,-0.021,0.082
CASP3 (UniProt P42574),0.107,0.048,0.005,0.066,-0.024,-0.002,-0.062,0.001,-0.014,-0.004
COPS3 (UniProt Q9UNS2),-0.016,0.02,-0.019,-0.025,-0.021,-0.023,-0.037,-0.013,-0.003,0.033
CALCOCO2 isoform 4 (UniProt Q13137),-0.03,-0.127,0.033,0.037,0.012,0.017,-0.044,-0.034,0.076,0.021
CHCHD1 (UniProt Q96BP2),-0.069,0.059,0.009,-0.025,0.132,0.017,0.114,0.04,-0.037,-0.024
CLCN7 (UniProt P51798),0.004,-0.112,0.007,-0.071,0.044,0.025,-0.052,-0.156,0.151,-0.04
C9orf64 (UniProt Q5T6V5),-0.053,-0.124,-0.177,0.036,-0.04,-0.067,0.377 (active),-0.018,0.047,0.016
CLPP (UniProt Q16740),0,0.009,-0.011,0.067,0.054,-0.017,0.026,-0.028,-0.077,-0.038
